Hits are enriched below; roughly 3.4% of the tested compounds scored in any of these assays.
FXN GAA850 act: FXN promoter activators, primary screen, cell-based, luciferase luminescence, HEK293 lucGAA850. HEK293 lucGAA850 FXN promoter luciferase reporter, 24 h; percent of 10 µM SAHA response. activation, % at 6 µM. 0.56% of 360,000 active;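 active = activation above the average of all compounds screened plus 3 SD, cutoff fixed separately per campaign, cut at about 7.5% in these data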
SMARCA2 activ: SMARCA2 (BRM) function activators, primary screen, cell-based, luminescence, high throughput. activation, % at 9.1 µM. AID 652017, 2013. 1% of 370,000 active. MG213 cells, MMTV-luciferase reporter, dexamethasone, overnight; in the data active = activation above about 7.8%
HSP90 refold inh: HSP90 inhibitors, primary screen, cell lysate, luminescence; inhibition, % at 5.6 µM; 0.91% of 290,000 active; Rabbit reticulocyte lysate, luciferase refolding luminescence, 3 h;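 active = inhibition above the screen-wide mean plus 3 SD, computed separately per campaign, cut at about 16% in these data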;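 note: inhibitors lower the luminescence because luciferase stays unfolded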
PG9 Ab binder: binders of HIV-1 gp120 antibody PG9, primary screen, biochemical, TR-FRET. AID 624416, 2012. 0.43% of 360,000 active. HIV-1 gp120 / PG9 antibody interaction. TR-FRET gp120-PG9 antibody binding. inhibition, % at 6.7 µM; in the data active = inhibition above about 8.5%
HSF1 inh: HSF1 inhibitors in luciferase reporter cells, primary screen, cell-based, NIH3T3, luminescence. NIH3T3-HGL HSE-luciferase, MG132-induced, luminescence 8 h; hits give low values. activity change, negative = inhibition, % at 7.5 µM (by protocol). 0.77% of 300,000 active. AID 2098, 2009;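 active = more than half of replicate wells show activity change below -50%, luminescence cut by over half; inconclusive = some wells, but at most half, below -50%; inactive = no replicate well below -50%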;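 note: luciferase reports HSF-1 transcriptional activity via heat shock element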
AI-2 QS mod: Vibrio harveyi AI-2 quorum sensing modulators, primary screen, JMH597 strain, luminescence/OD600 ratio; 0.4% of 300,000 active; AID 2094, 2009; Vibrio harveyi JMH597 AI-2 luminescence/OD600 ratio, 9 h; hits give low values; strain lacks LuxN and CqsS sensors; 0 = neutral-control median; activity change, % at 7.5 µM; in the data active = activity change below about -75%, passing the limit was not always enough; inconclusive = no clear call, values can overlap the other calls;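 note: luminescence divided by OD600 gain over 9 h not by final OD600 alone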
A number is an active result; n = inactive; u = inconclusive; x = no result shown.

SMILES	FXN GAA850 act	SMARCA2 activ	HSP90 refold inh	PG9 Ab binder	HSF1 inh	AI-2 QS mod
CCCc1ccc(-c2cc(C(=O)NN3CCOCC3)c3ccccc3n2)cc1	8.3	n	n	n	n	n
Cc1ccc(CN2CCCCC(NC(=O)Cc3cccs3)C2=O)cc1 (stereo unspecified)	x	n	x	x	x	x
C[C@H](CO)N1C[C@H](C)[C@@H](CN(C)S(=O)(=O)c2ccc(F)cc2)Oc2ncc(Br)cc2C1=O	x	n	x	n	x	x
COC(=O)[C@H](C(C)C)N1Cc2nnn(Cc3ccccc3)c2C=CS1(=O)=O	x	n	x	x	x	x
CC(=O)Nc1ccc(OS(=O)(=O)c2ccccc2C)cc1	n	n	n	n	-91	n
CC(C)(C)C(=O)OCc1nc(-c2ccc3c(c2)OCCO3)cs1	n	n	n	n	-52	n
COC(=O)c1ccccc1NC(=O)CSc1nnc(C(CO)NC(=O)c2ccccc2)n1C (stereo unspecified)	n	n	n	n	-71	n
CC(=O)N=c1c(C#N)cc2c(=O)n3ccccc3nc2n1Cc1ccccc1	n	8.3	n	n	n	n
Cc1ccc2c(c1)N(Cc1ccc([N+](=O)[O-])cc1)C=NS2(=O)=O	n	n	n	n	-65	n
CCOC(=O)C(=O)N(C)c1c(CC)nc2c(OCc3ccc(OC)cc3)cccn12	n	n	x	n	x	x
COc1cc(C2N=C(c3ccccc3)NO2)cc(Br)c1O (stereo unspecified)	n	n	n	n	n	n
CC(C)c1ccc(NC2(C#N)C(=O)Nc3ccccc32)cc1 (stereo unspecified)	n	n	n	n	-61	n
CCCCNC(=O)C[C@@H]1C[C@@]2(C(=O)OCC)CCC=C2N(CCC2=CCCCC2)C1=O	x	n	x	n	x	x
O=C(Nc1ccccc1C(F)(F)F)OC1CC2CC1[C@H]1CCCCN1C2 (stereo partly specified)	x	n	x	x	x	x
CCOc1ccc(N(CC(=O)NN=C2CCCC2)S(C)(=O)=O)cc1	n	n	n	n	-87	n
C[C@H]1CCC[C@H](O)CC(=O)c2c(O)cc(O)cc2CC(=O)O1	x	n	x	x	x	x
CCCCN(C(=O)COC(=O)COc1c(C)cc(C)cc1C)c1c(N)n(CCC)c(=O)[nH]c1=O	n	n	x	n	-69	n
COC(=O)c1ccc(NC(=O)Cn2nc(C)c3ccccc3c2=O)cc1	n	n	n	n	n	-96
COc1cccc(C(=O)N(c2ccc(OC)cc2OC)C2C=CS(=O)(=O)C2)c1 (stereo unspecified)	n	n	n	n	n	n
COC(=O)[C@]12C[C@H](CC(=O)NCCC(C)C)C(=O)N(Cc3ccc4c(c3)OCO4)C1=C[C@H](COCc1ccccc1)O[C@@H]2C	x	n	x	n	x	x
O=c1[nH]c2ccccc2n2cnnc12	n	n	n	n	-83	n
C[C@@H]1CN(c2ccc(N3CCN(C(=O)OC(C)(C)C)C[C@@H]3C)cc2C#N)CCN1Cc1ccccc1	x	n	x	n	x	x
COc1ccc(-n2nnnc2/C=C\Nc2ccccc2C(=O)c2ccccc2)cc1	n	n	n	n	n	n
CCCCOCCCNC(=O)C[C@@H]1C(=O)N(CCc2ccc(Cl)cc2)C2=CCCC[C@]21C(=O)OCC	x	n	x	x	x	x
COc1ccc(Cn2c(SC)nc3ccccc32)cc1[N+](=O)[O-]	n	n	n	n	-61	n
SMILES	FXN GAA850 act	SMARCA2 activ	HSP90 refold inh	PG9 Ab binder	HSF1 inh	AI-2 QS mod
CC1(C(=O)Nc2cccc(Oc3ccccc3)c2)Cc2c(-c3ccc4c(c3)OCO4)ccnc2O1 (stereo unspecified)	n	n	x	n	x	x
CCCc1cc(N2CCOCC2)n2ncc(-c3ccccc3)c2n1	n	n	17	n	n	n
COc1ccc(-c2c(C#N)c(N)nc3c2CCC3)cc1	n	n	n	n	n	n
COc1ccc(S(=O)(=O)NCCC(=O)NCc2cccs2)cc1	n	n	n	n	-70	n
C[C@@H]1ON(C)[C@H]2C[C@H]3c4cc(N5CCN(C)CC5)ccc4CCN3C[C@@H]12	x	n	x	n	x	x
COc1ccc(S(=O)(=O)Nc2c(C)nc3nc(C)[nH]n3c2=O)cc1	n	n	n	n	n	n
C(=N\Nc1nc2ccccc2s1)/c1ccccn1	x	n	85.6	n	-86.7	n
O=[N+]([O-])c1ccc(S(=O)(=O)c2ccccc2)nc1	n	n	n	n	-96	n
Cc1ccc(CC(=O)Nc2ccc(S(=O)(=O)Nc3nccc(C)n3)cc2)cc1	n	n	n	n	n	n
